From PubChem BioAssay (EPA / NIEHS)
Records with an inconclusive call do not appear. Active and inactive are the calls of the source. The calls were made as follows, unless noted: active = hit-call score of the fitted dose curve at least 0.9, where 1 is the maximum; inactive = score below 0.9.

Legend:
[1] = ATG_NFI_CIS: Attagene CIS-FACTORIAL HepG2 Assay for human Nuclear Factor I (NFI) (AID 2282989); settings: HepG2 cis-regulatory reporter, NFI response element transcription; actives raise or lower the signal
Summary of the method: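 Read-out: reporter mRNA via RT-PCR plus capillary electrophoresis with fluorescence detection. Transiently transfected HepG2 (endogenous TF activity on cis promoters), 24 h compound exposure; gain or loss of signal fitted against DMSO.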

[2] = molecular target: Myc proto-oncogene protein (Homo sapiens) (UniProt P01106); assay: ATG_Myc_CIS: Attagene CIS-FACTORIAL HepG2 Assay for human Myelocytomatosis (Myc) Proto-Oncogene Transcription Factor (AID 2282990); settings: HepG2, Attagene cis-reporter transcription factor activity; actives raise or lower the signal
Chain of Myc proto-oncogene protein (Homo sapiens) (P01106 whole entry, looked up, the tested form may be a part): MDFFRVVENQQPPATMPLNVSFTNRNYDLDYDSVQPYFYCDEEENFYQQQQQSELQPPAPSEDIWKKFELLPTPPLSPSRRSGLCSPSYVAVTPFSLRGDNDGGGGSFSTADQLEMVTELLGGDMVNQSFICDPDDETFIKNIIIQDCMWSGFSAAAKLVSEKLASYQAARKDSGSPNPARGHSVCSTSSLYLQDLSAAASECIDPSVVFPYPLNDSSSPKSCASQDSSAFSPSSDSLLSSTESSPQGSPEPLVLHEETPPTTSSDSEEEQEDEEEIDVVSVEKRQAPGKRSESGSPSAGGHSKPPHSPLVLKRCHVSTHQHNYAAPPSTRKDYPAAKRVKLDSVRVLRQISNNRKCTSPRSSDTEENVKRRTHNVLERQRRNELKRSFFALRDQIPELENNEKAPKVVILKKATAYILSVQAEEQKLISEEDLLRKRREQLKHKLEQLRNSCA
Summary of the method: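 Fluorescence intensity of reporter-specific cDNA fragments, separated by capillary electrophoresis, gives the signal. Transfected HepG2 cells carrying cis-promoter reporter constructs are incubated with compound for 24 h; DMSO serves as baseline.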

[3] = ATG_NF_kB_CIS: Attagene CIS-FACTORIAL HepG2 Assay for human Nuclear Factor Kappa B (NF-kB) (AID 2282991); settings: HepG2 Attagene cis-factorial NF-kB reporter mRNA; actives raise or lower the signal
Summary of the method: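 HepG2, transient multi-reporter transfection, cis promoter elements (endogenous TFs). 24 h exposure. Total RNA → RT → PCR → 6-FAM label → HpaI → CE. Gain/loss vs DMSO.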

[4] = ATG_NRF2_ARE_CIS: Attagene CIS-FACTORIAL HepG2 Assay for human Nuclear Factor Erythroid 2 Related Factor 2 (NFR2) response to Antioxidant Response Elements (ARE) (AID 2282992); settings: HepG2 Attagene ARE/NRF2 reporter, transcription factor activity; actives raise or lower the signal;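 as to AC50: reporter mRNA level measured by RT-PCR and capillary electrophoresis fluorescence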
Summary of the method: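 Cis-factorial assay: transfected HepG2 reporter library, 24 h dosing, mRNA readout via RT-PCR/CE; DMSO-referenced bidirectional analysis.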

[5] = ATG_Oct_MLP_CIS: Attagene CIS-FACTORIAL HepG2 Assay for human Octamer-Binding Transcription Factor (Oct) (AID 2282993); settings: HepG2 Attagene cis-factorial Oct reporter, mRNA; actives raise or lower the signal
Summary of the method: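 Read-out: reporter mRNA via RT-PCR plus capillary electrophoresis of 6-FAM-labelled fragments. Transiently transfected HepG2, 24 h exposure, endogenous TF activity on cis elements. Gain or loss of signal fitted relative to DMSO.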

[6] = molecular target: Cellular tumor antigen p53 (Homo sapiens) (UniProt P04637); assay: ATG_p53_CIS: Attagene CIS-FACTORIAL HepG2 Assay for human p53 Transcription Factor (AID 2282994); settings: HepG2 p53 cis-element reporter, Attagene mRNA; actives raise or lower the signal
Chain of Cellular tumor antigen p53 (Homo sapiens) (P04637 whole entry, looked up): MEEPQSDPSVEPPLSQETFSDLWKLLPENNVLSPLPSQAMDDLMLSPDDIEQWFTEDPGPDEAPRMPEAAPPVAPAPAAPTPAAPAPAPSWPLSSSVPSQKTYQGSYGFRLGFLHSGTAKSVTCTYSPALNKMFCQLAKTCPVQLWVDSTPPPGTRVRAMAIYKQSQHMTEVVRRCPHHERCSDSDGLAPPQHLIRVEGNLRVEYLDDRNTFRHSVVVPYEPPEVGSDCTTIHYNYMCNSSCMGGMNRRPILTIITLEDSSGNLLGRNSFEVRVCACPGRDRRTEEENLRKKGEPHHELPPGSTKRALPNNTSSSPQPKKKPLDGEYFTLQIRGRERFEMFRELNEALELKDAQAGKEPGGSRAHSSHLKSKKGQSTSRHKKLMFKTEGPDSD
Summary of the method: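 Using HepG2 hepatoma cells carrying cis-acting multiplexed reporters, mRNA induction is detected after a 24 h exposure. Gain- and loss-of-signal responses are fitted relative to DMSO-treated cells.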

[7] = molecular target: human Peroxisome Proliferator-activated Receptor delta (PPARd), PPARD (gene 5467) (UniProt Q03181); assay: ATG_PPARd_TRANS: Attagene TRANS-FACTORIAL HepG2 Assay for human Peroxisome Proliferator-activated Receptor delta (PPARd) (AID 2283002; active = hit-call score of the fitted dose curve at least 0.9, where 1 is the maximum)
Chain of human Peroxisome Proliferator-activated Receptor delta (PPARd), PPARD (gene 5467) (Q03181 whole entry, looked up, the tested form may be a part): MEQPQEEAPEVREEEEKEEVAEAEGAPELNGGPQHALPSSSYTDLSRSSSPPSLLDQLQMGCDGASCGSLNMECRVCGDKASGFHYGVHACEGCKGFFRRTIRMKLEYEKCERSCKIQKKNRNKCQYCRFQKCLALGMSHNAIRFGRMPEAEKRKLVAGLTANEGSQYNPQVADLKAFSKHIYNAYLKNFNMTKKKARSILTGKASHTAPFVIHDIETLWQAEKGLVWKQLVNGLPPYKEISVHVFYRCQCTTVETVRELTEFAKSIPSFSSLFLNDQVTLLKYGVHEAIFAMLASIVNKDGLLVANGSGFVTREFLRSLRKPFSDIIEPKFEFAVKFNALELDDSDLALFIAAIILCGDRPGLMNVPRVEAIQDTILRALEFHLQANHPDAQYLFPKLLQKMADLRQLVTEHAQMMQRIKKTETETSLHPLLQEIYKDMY
Summary of the method: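 Fluorescence from capillary electrophoresis of labelled RT-PCR reporter fragments gives the signal; DMSO sets baseline. Cells: HepG2 transiently carrying GAL4-UAS reporter units plus chimeric nuclear receptor-Gal4 proteins, exposed to chemicals for 24 h.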

[8] = molecular target: human Retinoic Acid Receptor beta (RARb), RARB (gene 5915) (UniProt P10826); assay: ATG_RARb_TRANS: Attagene TRANS-FACTORIAL HepG2 Assay for human Retinoic Acid Receptor beta (AID 2283004; active = hit-call score of the fitted dose curve at least 0.9, where 1 is the maximum)
Chain of human Retinoic Acid Receptor beta (RARb), RARB (gene 5915) (P10826 whole entry, looked up, the tested form may be a part): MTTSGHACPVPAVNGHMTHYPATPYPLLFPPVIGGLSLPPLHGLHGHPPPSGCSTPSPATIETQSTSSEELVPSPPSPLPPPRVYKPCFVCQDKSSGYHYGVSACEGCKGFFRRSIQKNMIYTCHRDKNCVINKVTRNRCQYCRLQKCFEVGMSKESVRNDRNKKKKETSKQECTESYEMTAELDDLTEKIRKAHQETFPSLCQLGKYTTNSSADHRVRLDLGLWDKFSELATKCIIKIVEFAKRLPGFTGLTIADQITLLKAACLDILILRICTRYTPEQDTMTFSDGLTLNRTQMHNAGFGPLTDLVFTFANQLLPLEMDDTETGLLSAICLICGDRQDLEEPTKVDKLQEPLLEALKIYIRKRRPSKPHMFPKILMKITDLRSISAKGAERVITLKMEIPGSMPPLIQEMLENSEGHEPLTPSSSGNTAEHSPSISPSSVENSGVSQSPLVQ
Summary of the method: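 HepG2 cells were transiently transfected with GAL4-UAS reporter units that report activity of exogenous chimeric NR-Gal4 proteins, then exposed to compound for 24 h. Reporter mRNA was quantified by RT-PCR with capillary electrophoresis fluorescence, as gain of signal over DMSO.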

[9] = molecular target: Retinoic acid receptor alpha (Homo sapiens) (UniProt P10276); assay: ATG_RARa_TRANS: Attagene TRANS-FACTORIAL HepG2 Assay for human Retinoic Acid Receptor alpha (RARa) (AID 2283005; active = hit-call score of the fitted dose curve at least 0.9, where 1 is the maximum)
Chain of Retinoic acid receptor alpha (Homo sapiens) (P10276 whole entry, looked up, the tested form may be a part): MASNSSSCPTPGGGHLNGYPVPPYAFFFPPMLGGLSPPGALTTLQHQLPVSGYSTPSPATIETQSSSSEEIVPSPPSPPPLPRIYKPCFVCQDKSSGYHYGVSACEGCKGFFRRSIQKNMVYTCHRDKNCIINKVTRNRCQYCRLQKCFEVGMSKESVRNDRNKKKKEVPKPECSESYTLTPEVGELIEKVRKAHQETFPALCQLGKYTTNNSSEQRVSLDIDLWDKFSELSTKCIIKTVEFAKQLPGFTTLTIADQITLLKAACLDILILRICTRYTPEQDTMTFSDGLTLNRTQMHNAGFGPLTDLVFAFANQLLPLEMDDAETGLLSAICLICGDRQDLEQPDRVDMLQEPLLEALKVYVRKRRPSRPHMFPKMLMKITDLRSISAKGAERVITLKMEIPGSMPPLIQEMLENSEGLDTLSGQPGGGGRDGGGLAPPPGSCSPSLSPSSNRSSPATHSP
Summary of the method: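 HepG2 transiently transfected with multiplex GAL4-UAS reporter units including a human RARa–GAL4 chimera; 24 h compound exposure. Reporter mRNA quantified by RT-PCR, 6-FAM labeling and capillary electrophoresis; gain of signal versus DMSO.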

[10] = molecular target: Peroxisome proliferator-activated receptor gamma (Homo sapiens) (UniProt P37231); assay: ATG_PPARg_TRANS: Attagene TRANS-FACTORIAL HepG2 Assay for human Peroxisome Proliferator-activated Receptor-gamma (PPARg) (AID 2283007; active = hit-call score of the fitted dose curve at least 0.9, where 1 is the maximum)
Chain of Peroxisome proliferator-activated receptor gamma (Homo sapiens) (P37231 whole entry, looked up): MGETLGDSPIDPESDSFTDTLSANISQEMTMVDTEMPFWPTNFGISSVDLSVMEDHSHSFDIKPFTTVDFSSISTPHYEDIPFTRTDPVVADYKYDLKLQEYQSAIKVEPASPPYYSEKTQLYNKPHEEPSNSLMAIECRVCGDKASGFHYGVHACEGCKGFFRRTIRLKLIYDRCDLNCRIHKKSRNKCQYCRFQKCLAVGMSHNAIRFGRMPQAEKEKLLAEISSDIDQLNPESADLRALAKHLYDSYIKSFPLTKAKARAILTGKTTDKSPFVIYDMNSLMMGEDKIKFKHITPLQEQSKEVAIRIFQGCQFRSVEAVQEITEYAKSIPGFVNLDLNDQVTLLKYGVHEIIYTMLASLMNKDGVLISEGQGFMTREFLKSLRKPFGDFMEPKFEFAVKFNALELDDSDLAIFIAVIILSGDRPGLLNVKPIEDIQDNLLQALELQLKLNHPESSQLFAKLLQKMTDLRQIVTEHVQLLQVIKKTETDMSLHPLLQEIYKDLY
Summary of the method: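 Multiplexed reporter transcription units in HepG2, 24 h dosing, reporter transcripts quantified by fluorescent RT-PCR and capillary electrophoresis. Increase over DMSO scored.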

[11] = molecular target: Nuclear receptor subfamily 1 group I member 2 (Homo sapiens) (UniProt O75469); assay: ATG_PXR_TRANS: Attagene TRANS-FACTORIAL HepG2 Assay for human Pregnane X Receptor (PXR) (AID 2283008; active = hit-call score of the fitted dose curve at least 0.9, where 1 is the maximum)
Chain of Nuclear receptor subfamily 1 group I member 2 (Homo sapiens) (O75469 whole entry, looked up, the tested form may be a part): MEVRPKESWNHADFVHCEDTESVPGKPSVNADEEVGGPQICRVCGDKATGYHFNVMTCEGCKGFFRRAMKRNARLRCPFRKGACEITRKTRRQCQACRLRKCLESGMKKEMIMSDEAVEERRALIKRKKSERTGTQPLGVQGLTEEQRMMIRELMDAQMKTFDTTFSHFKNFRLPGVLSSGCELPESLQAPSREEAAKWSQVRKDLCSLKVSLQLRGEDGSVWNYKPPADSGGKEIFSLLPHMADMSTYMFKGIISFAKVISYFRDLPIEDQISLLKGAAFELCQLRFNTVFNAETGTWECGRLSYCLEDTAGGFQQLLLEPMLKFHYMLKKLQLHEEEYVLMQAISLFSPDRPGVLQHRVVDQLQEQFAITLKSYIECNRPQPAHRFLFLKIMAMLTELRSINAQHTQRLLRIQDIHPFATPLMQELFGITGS
Summary of the method: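 Fluorescence intensity of FAM-labelled, HpaI-digested reporter amplicons, separated by capillary electrophoresis, quantifies induction. HepG2 cells with PXR-Gal4 trans-reporter system were exposed 24 h; DMSO defines baseline.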

[12] = molecular target: human Retinoic Acid Receptor gamma (RARg), RARG (gene 5916) (UniProt P13631); assay: ATG_RARg_TRANS: Attagene TRANS-FACTORIAL HepG2 Assay for human Retinoic Acid Receptor gamma (RARg) (AID 2283009; active = hit-call score of the fitted dose curve at least 0.9, where 1 is the maximum)
Chain of human Retinoic Acid Receptor gamma (RARg), RARG (gene 5916) (P13631 whole entry, looked up, the tested form may be a part): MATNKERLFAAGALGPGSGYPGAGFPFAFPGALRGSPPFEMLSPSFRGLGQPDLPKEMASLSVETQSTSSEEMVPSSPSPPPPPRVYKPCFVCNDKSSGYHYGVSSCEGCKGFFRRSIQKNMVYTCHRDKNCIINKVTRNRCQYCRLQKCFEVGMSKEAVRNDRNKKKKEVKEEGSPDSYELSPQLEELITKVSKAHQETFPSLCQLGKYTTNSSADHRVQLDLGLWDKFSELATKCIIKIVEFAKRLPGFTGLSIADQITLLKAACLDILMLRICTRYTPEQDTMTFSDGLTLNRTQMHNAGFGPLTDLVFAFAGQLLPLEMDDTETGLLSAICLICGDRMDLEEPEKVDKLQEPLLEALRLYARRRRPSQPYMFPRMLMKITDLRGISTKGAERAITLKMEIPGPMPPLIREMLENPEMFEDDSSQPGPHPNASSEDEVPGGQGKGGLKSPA
Summary of the method: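 HepG2 transiently transfected with GAL4-UAS reporter units and chimeric NR-Gal4 constructs; 24 h compound exposure. Reporter mRNA quantified by RT-PCR, FAM labeling, HpaI digestion and capillary electrophoresis; gain-of-signal versus DMSO.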

[13] = molecular target: human RAR-related Orphan Receptor beta (RORb), RORB (gene 6096) (UniProt Q92753); assay: ATG_RORb_TRANS: Attagene TRANS-FACTORIAL HepG2 Assay for human RAR-related Orphan Receptor beta (RORb) (AID 2283010; active = hit-call score of the fitted dose curve at least 0.9, where 1 is the maximum)
Chain of human RAR-related Orphan Receptor beta (RORb), RORB (gene 6096) (Q92753 whole entry, looked up, the tested form may be a part): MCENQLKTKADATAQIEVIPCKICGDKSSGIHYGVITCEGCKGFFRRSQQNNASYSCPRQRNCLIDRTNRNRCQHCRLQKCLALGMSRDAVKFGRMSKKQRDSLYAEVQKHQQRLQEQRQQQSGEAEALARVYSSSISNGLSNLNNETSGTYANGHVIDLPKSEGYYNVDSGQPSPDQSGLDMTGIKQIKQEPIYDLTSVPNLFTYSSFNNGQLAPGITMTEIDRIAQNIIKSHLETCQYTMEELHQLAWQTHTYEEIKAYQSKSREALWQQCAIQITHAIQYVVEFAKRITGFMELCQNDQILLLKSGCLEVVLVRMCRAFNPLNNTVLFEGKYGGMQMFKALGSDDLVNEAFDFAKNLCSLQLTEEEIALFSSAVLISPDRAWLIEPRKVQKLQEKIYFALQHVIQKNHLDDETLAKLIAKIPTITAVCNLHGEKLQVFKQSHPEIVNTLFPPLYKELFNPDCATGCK
Summary of the method: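 HepG2 cells transiently transfected with GAL4-UAS reporter units expressing chimeric NR-Gal4 protein; reporter mRNA measured 24 h after dosing by RT-PCR, 6-FAM labelling and capillary electrophoresis. Gain-of-signal fitted relative to DMSO baseline.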

[14] = molecular target: human Peroxisome Proliferator-activated Receptor alpha (PPARa), PPARA (gene 5465) (UniProt Q07869); assay: ATG_PPARa_TRANS: Attagene TRANS-FACTORIAL HepG2 Assay for human Peroxisome Proliferator-activated Receptor alpha (PPARa) (AID 2283001; active = hit-call score of the fitted dose curve at least 0.9, where 1 is the maximum;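 as to AC50: potency for gain of reporter signal over DMSO so agonist or activator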)
Chain of human Peroxisome Proliferator-activated Receptor alpha (PPARa), PPARA (gene 5465) (Q07869 whole entry, looked up, the tested form may be a part): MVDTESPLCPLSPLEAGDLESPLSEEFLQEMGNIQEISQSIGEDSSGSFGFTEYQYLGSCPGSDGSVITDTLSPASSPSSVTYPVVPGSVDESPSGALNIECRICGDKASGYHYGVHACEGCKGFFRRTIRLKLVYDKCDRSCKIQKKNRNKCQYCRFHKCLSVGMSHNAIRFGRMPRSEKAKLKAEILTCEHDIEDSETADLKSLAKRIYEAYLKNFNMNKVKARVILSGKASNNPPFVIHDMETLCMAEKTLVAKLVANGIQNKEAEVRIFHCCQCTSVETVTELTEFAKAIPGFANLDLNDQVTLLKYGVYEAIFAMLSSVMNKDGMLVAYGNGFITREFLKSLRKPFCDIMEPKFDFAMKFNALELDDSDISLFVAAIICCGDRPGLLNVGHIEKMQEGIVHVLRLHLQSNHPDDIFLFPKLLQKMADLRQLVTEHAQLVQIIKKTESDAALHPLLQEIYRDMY
Summary of the method: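 HepG2 cells transiently transfected with multiplexed GAL4-UAS reporters driven by exogenous chimeric NR-Gal4 proteins; reporter mRNA measured after 24 h dosing. Read-out by RT-PCR, 6-FAM labelling, HpaI digestion and capillary electrophoresis; gain of signal versus DMSO.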

Measured: AC50

CCCC(C)CCC(C)=O (stereo unspecified)
not listed: [14]
inactive: all other assays above

COc1ccc(C(Cl)=C(c2ccc(OC)cc2)c2ccc(OC)cc2)cc1
active: [11] 3.67 µM
not listed: [7] | [10] | [13] | [14]
inactive: all other assays above

OC1CCCCCCCCCCC1
active: [11] 8.87 µM
not listed: [9] | [13] | [14]
inactive: all other assays above

CCCCCCCCCCCCCOP(=O)(O)O
active: [10] 16.4 µM
not listed: [8] | [9] | [13] | [14]
inactive: all other assays above

CC(C)(C)c1ccc(OC(=O)c2ccccc2O)cc1
not listed: [7] | [8] | [9] | [12] | [13]
inactive: all other assays above

C=C[C@](C)(O)CC[C@@H]1[C@@]2(C)CCCC(C)(C)[C@@H]2CC[C@@]1(C)O
inactive: [1] | [2] | [3] | [5] | [6] | [7] | [10]
active: [4] 6.58 µM | [11] 0.331 µM

C[C@]12CCC(=O)C=C1CC[C@@H]1[C@@H]2C(=O)C[C@@]2(C)[C@H]1CC[C@]2(O)C(=O)CO
active: [11] 26.9 µM
not listed: [8] | [9] | [12] | [13] | [14]
inactive: all other assays above

CC(C)c1ccc(C#N)cc1
not listed: [7] | [8] | [10] | [12] | [13]
inactive: all other assays above

Cc1ccc2c(c1)C(=O)c1ccccc1C2=O
active: [3] 6.48 µM | [4] 10.5 µM | [10] 15.1 µM | [11] 6.18 µM
inactive: [1] | [2] | [5] | [6] | [7] | [12]

CCCOCCOCCOCCO
inactive: [1] | [2] | [3] | [4] | [5] | [6] | [7] | [11]

CC(C)(C)C(=O)C=Cc1ccc(Cl)cc1
active: [1] 48.8 µM | [5] 26.3 µM | [6] 59 µM | [14] 24.7 µM | [10] 26.6 µM | [11] 26.2 µM
inactive: [2] | [3] | [4]

CCC(=O)Oc1ccc(/C(CC)=C(\CC)c2ccc(OC(=O)CC)cc2)cc1
inactive: [2] | [4] | [5] | [7]
active: [1] 25.2 µM | [3] 33.7 µM | [6] 27.9 µM | [10] 18.5 µM | [11] 4.5 µM
